Assay results as given in PubChem BioAssay.
The source made the active and inactive calls.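 Rule for the calls: active = z-score of at least 1.8 in each of two replicates, scored against plate mean and spread of sample wells; inactive = the rest.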

Test: galactose survival enhancers in mitochondrial complex I cybrids – cell-based, galactose medium, ATP luminescence, primary screen (AID 1645843);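 note: positive z means more ATP and so rescue of galactose-driven cybrid death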
Conditions: complex I mutant cybrid cells, 72 h, active compounds read high

**Q.** Which z-score does the source give for `COc1ccc(OC)c(-c2ncnc3sc(C)c(C)c23)c1` here?
**A.** 0.645 (inactive)

**Q.** For `CCN1CCCC(C(=O)N2CCC(n3cc(C(C)(C)C)nn3)CC2)C1` (stereo not given), which z-score is on record?
**A.** 0.15 (inactive)

**Q.** With `COc1cc(OC2(C(=O)O)CCSCC2)ccc1CN1CCCNCC1` as the compound, how does the z-score read?
**A.** -0.23 (inactive)

**Q.** With `CCC1(CO)CCCN(c2ncc(C(F)(F)F)cc2Cl)C1` (stereo not given) as the compound, how does the z-score read?
**A.** 2.98 (active)

**Q.** For `CCCc1noc(CN(C)C(=O)CCc2ccc(C)c(C)c2)n1`, which z-score is on record?
**A.** -0.575 (inactive)

**Q.** For `c1ccc(-n2cc(-c3ccnc(NCc4cnc5ccccn45)n3)cn2)cc1`, which z-score is on record?
**A.** -1.09 (inactive)

**Q.** With `Cn1nc(NC(=O)Cn2ccc(-c3ccsc3)n2)c2ccccc21` as the compound, how does the z-score read?
**A.** 0.985 (inactive)

**Q.** Which z-score does the source give for `CCc1ncc(-c2cc(C(=O)N3CCC(C)(C)C3)c3ccc(F)cc3n2)cn1` here?
**A.** -0.56 (inactive)

**Q.** With `CC(=O)c1c(C)nn(CC(=O)Nc2ccc(N3CCOCC3)cc2)c1C` as the compound, how does the z-score read?
**A.** -0.6 (inactive)

**Q.** For `Fc1ccc(-n2cc(-c3ccnc(NCc4cnc5ccccn45)n3)cn2)cc1`, which z-score is on record?
**A.** -0.035 (inactive)

**Q.** With `Cc1ccc2nc(-c3cnc(CCC(C)C)nc3)c(C)c(C(=O)N(C)C)c2c1` as the compound, how does the z-score read?
**A.** -0.51 (inactive)

**Q.** Which z-score does the source give for `O=C(Nc1nc(-c2ccccc2)ns1)N1CCN(C2CCCCC2)C(=O)C1` here?
**A.** -0.54 (inactive)

**Q.** Which z-score does the source give for `COc1cc(N2CCCC(c3nc(C(C)C)no3)C2)nc(N)n1` (stereo not given) here?
**A.** 0.815 (inactive)

**Q.** For `CCCCCN1C(=O)C2(CCN(C(=O)N3CCCC3)CC2)Nc2ccccc21`, which z-score is on record?
**A.** -1.2 (inactive)

**Q.** With `Cc1nnc(NC(=O)N2CCCN(c3ccncc3C)CC2)s1` as the compound, how does the z-score read?
**A.** -0.57 (inactive)

**Q.** Which z-score does the source give for `CC(C)CCC(C)N[C@H](CO)Cc1ccccc1` (stereo not given in full) here?
**A.** -0.5 (inactive)

**Q.** With `CCC1(CC)CC1C(=O)N1CCC(n2cc(C3CC3)nn2)CC1` (stereo not given) as the compound, how does the z-score read?
**A.** -0.51 (inactive)

**Q.** With `Cc1nn(C)c(C)c1-c1ccnc(NCc2ccc3nsnc3c2)n1` as the compound, how does the z-score read?
**A.** -0.665 (inactive)

**Q.** Which z-score does the source give for `C=C1C2(C(=O)N3CCC(c4ccc(F)cc4)C3)CCC(C2)C1(C)C` (stereo not given) here?
**A.** 0.91 (inactive)

**Q.** With `O=C(CC1CCCCCC1)N1CCC(Cn2cc(C3CC3)nn2)CC1` as the compound, how does the z-score read?
**A.** -0.55 (inactive)

**Q.** Which z-score does the source give for `O=C(NC(Cn1cccn1)c1ccccc1)c1ccc2nccnc2c1` (stereo not given) here?
**A.** 1.25 (inactive)

**Q.** For `O=C(c1ccc(OC2(C(=O)O)CCSCC2)cc1)N1CCOCC1`, which z-score is on record?
**A.** -0.515 (inactive)

**Q.** For `CCC(C)C(c1nc(C(C)C)no1)N1Cc2ccccc2C1=O` (stereo not given), which z-score is on record?
**A.** -0.17 (inactive)

**Q.** Which z-score does the source give for `O=c1c2ccc(C(F)(F)F)cc2ncn1CCC1CCCCN1C1CCCC1` (stereo not given) here?
**A.** -0.69 (inactive)

**Q.** Which z-score does the source give for `COc1ccc(C(C)=O)c(OC2(C(=O)O)CCSCC2)c1` here?
**A.** -0.58 (inactive)

**Q.** With `Cc1cc(CN2CCN(C)C(CCO)C2)c2cccc(C)c2n1` (stereo not given) as the compound, how does the z-score read?
**A.** -0.035 (inactive)

**Q.** With `CC(C)Oc1ccc(Cl)cc1-c1nnc2ccc(Cl)cn12` as the compound, how does the z-score read?
**A.** 0.31 (inactive)

**Q.** For `CC(Oc1ccc2c(c1)OCO2)C(=O)N1CCCCC1CCN1CCCC1=O` (stereo not given), which z-score is on record?
**A.** 1.73 (inactive)

**Q.** Which z-score does the source give for `CC(C)Oc1ccc(Cl)cc1-c1nnc2ccccn12` here?
**A.** -0.805 (inactive)

**Q.** With `NC(=O)NCc1cn(CC2CCN(C(=O)CC3CCCCCC3)CC2)nn1` as the compound, how does the z-score read?
**A.** -0.605 (inactive)

**Q.** With `COc1cc(Cl)ccc1C(=O)N1CCC(Cn2cc(C3CC3)nn2)CC1` as the compound, how does the z-score read?
**A.** -0.63 (inactive)

**Q.** For `CC1(C)CCN(C(=O)c2cc(-c3cnc(C4CC4)nc3)nc3cc(F)ccc23)C1`, which z-score is on record?
**A.** -0.56 (inactive)

**Q.** With `COc1cccc(CC(=O)NCc2ccsc2)c1` as the compound, how does the z-score read?
**A.** -0.32 (inactive)

**Q.** With `OC1(c2ccccc2)CCN(Cc2ccccc2Cl)C1` (stereo not given) as the compound, how does the z-score read?
**A.** -1.11 (inactive)

**Q.** For `CCCCCNC(=O)N1CCC2(CC1)Nc1ccccc1N(CC)C2=O`, which z-score is on record?
**A.** -0.065 (inactive)

**Q.** For `CC1CCCCN1Cc1ccc(-c2nc(CCn3cccn3)cc(=O)[nH]2)cc1` (stereo not given), which z-score is on record?
**A.** -0.245 (inactive)

**Q.** With `CCOC(=O)c1ccc(N2CCC(c3ccc(F)cc3)C2)nc1` (stereo not given) as the compound, how does the z-score read?
**A.** 0.975 (inactive)

**Q.** For `Cc1cc(C)c(-n2cccn2)c(-c2nc3c(cnn3C(C)C)[nH]2)c1`, which z-score is on record?
**A.** -0.485 (inactive)

**Q.** With `CC(C)Cc1cn(C2CCN(C(=O)CC3CCCCCC3)CC2)nn1` as the compound, how does the z-score read?
**A.** 2.74 (active)

**Q.** For `CC(C)Oc1cccc(C(=O)N2CCC(Cn3cc(C4CC4)nn3)CC2)c1`, which z-score is on record?
**A.** -0.515 (inactive)
